# Experimental data taken from the supplement of paper PMC10849652.
# Of roughly 7,900 targets only a part is listed; those with a hit were picked by preference. About 0.6% of all pairs of compound and target were hits. Unmarked numbers belong to inactive results.
# Experiments:
# Assay in all cases: log2 fold change, soluble protein after heating vs DMSO (PISA); higher = thermal stabilisation; K562 cells, 10 uM, 30 min; active = over 0.2 and 3.5 SD of the protein, either way, in both replicates (recomputed)
# erlotinib = compound: C#Cc1cccc(Nc2ncnc3cc(OCCOC)c(OCCOC)cc23)c1 [erlotinib]
# Outline: (§1)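 K562 cells at 2×10^6 cells/mL were treated with 10 μM compound for 30 min. Aliquots were heated for 3 min across 48°C-58°C, pooled, and extracted in PBS with 0.5% NP-40 at 4°C; soluble protein was the supernatant after 21,000xg for 90 min. Soluble protein was quantified by TMTpro 16plex LC-MS/MS with channel sums equalised, and reported as log2 fold change in thermal stability against DMSO controls, with values from duplicates.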
# [1] = compound: C/C(=N\NC(=O)C1=CC(=CC=C1)S(=O)(=O)N2CCOCC2)/C3=C(C=CC(=C3)Cl)O
# Outline: as §1
# [2] = compound: C1=CC(=C(C=C1Cl)C2=NC3=NC=CN=C3C(=N2)NC4=CC=NC=C4)F
# Outline: as §1
# [3] = compound: C1=CC(=CC=C1C2=NC3=C(N2)C=C(C=C3)C(=O)N)OC4=CC=C(C=C4)Cl
# Outline: as §1
# [4] = compound: C1=CC2=C(C=CC(=C2)/C=C\3/C(=O)NC(=NCC4=CC=CS4)S3)N=C1
# Outline: as §1
# [5] = compound: C1=CC2=NC=CN=C2C=C1/C=C/3\C(=O)NC(=O)S3
# Outline: as §1
# [6] = compound: C1=CC=C(C=C1)C2=NC(=C(N2)C3=CC=NC=C3)C4=CC(=C(C=C4)Cl)O
# Outline: as §1
# [7] = compound: C1=CC=C2C(=C1)C3=NNC4=CC=CC(=C43)C2=O
# Outline: as §1
# [8] = compound: C1CCN(C1)C(=O)NC2=CC=CC(=C2)NC3=NC=C(C(=N3)NCCC4=CN=CN4)Br
# Outline: as §1
# [9] = compound: C1CN(CCC1(CC2=CC=C(C=C2)Cl)N)C3=NC=NC4=C3C=CN4
# Outline: as §1
# Chain of UniProt Q9NZ09 (Q9NZ09 whole entry, looked up): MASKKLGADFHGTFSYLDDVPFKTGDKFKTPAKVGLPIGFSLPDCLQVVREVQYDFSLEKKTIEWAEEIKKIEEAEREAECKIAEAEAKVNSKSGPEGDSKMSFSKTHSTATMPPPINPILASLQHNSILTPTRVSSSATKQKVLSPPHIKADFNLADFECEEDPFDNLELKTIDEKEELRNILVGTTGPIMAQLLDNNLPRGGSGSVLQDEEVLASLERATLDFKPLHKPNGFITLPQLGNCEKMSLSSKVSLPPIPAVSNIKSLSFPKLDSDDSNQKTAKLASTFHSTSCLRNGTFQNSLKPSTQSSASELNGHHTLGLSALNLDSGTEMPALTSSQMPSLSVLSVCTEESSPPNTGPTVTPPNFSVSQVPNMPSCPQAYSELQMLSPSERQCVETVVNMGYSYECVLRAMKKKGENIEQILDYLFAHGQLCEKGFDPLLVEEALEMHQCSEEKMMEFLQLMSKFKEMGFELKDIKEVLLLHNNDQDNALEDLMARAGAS
# Chain of UniProt Q9H4A3 (Q9H4A3 whole entry, looked up): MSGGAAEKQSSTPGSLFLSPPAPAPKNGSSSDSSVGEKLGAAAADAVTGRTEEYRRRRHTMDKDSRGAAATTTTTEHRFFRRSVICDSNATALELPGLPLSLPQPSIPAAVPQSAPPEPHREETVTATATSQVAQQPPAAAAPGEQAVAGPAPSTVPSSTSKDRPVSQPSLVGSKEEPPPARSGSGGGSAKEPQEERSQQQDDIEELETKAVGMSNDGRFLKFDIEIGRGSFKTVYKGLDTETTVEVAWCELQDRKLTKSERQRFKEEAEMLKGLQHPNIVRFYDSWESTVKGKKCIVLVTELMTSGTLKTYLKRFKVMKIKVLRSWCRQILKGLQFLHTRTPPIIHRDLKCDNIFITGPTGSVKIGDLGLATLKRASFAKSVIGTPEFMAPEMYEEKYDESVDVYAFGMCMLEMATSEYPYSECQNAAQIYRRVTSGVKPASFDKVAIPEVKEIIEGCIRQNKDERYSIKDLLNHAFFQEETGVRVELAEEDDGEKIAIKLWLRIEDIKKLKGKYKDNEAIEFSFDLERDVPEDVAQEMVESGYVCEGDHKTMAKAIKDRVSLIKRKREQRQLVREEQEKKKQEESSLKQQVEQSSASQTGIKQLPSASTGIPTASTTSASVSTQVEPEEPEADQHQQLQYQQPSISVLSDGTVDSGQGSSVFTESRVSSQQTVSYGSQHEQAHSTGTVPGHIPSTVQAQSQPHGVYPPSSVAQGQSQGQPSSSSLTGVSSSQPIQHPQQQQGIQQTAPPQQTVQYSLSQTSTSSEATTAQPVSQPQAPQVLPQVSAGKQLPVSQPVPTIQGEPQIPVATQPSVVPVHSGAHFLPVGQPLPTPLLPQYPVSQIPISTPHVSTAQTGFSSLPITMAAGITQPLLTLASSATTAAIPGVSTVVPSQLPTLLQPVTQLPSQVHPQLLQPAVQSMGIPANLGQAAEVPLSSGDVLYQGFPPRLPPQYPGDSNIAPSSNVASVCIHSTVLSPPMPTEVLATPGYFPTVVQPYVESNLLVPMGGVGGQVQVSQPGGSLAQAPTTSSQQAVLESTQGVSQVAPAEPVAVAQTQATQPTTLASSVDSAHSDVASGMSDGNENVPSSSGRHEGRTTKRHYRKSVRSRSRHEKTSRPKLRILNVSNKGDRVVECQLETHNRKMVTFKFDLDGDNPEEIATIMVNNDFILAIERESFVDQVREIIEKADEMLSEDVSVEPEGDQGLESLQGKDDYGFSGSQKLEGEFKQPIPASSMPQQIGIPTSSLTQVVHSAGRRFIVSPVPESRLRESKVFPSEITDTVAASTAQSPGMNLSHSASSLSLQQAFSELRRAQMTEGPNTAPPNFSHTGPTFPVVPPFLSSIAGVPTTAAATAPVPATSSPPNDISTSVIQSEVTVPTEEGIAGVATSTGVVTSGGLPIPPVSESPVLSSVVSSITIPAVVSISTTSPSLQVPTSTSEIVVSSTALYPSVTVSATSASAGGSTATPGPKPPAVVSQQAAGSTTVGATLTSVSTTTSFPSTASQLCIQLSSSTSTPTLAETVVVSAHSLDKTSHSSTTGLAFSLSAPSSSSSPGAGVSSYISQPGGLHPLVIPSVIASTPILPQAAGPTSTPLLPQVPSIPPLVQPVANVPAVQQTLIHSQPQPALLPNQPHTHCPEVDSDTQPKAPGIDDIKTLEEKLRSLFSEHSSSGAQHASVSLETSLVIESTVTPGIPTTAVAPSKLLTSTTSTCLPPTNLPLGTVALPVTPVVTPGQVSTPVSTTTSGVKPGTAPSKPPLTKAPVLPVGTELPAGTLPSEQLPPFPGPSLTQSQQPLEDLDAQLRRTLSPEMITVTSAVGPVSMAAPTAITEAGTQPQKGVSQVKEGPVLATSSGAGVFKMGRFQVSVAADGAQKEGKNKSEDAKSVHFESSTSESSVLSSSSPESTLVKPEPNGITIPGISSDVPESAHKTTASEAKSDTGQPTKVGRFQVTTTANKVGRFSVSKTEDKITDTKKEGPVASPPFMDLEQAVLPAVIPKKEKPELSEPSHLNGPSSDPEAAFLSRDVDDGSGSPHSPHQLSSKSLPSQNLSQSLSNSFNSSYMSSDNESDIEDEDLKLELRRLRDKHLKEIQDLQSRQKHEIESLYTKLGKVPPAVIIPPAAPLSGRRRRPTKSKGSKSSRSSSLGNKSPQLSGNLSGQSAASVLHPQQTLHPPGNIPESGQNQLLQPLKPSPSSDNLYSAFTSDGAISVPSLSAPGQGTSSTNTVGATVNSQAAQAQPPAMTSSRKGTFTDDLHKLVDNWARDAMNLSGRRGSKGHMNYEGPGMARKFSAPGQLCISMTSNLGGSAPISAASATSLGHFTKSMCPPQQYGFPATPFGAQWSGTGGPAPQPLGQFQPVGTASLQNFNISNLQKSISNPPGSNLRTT
# Chain of UniProt Q9BXJ8 (Q9BXJ8 whole entry, looked up): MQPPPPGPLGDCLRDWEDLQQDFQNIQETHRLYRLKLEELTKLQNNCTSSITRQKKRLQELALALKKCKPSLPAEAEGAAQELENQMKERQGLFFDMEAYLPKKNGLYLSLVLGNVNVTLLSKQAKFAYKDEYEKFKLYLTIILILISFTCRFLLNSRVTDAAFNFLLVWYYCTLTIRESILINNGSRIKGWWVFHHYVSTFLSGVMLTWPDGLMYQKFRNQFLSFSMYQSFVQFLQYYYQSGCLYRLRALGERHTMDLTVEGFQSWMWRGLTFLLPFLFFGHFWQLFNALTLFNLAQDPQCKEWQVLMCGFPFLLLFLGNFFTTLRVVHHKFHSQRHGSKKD
# Chain of UniProt Q86SZ2 (Q86SZ2 whole entry, looked up): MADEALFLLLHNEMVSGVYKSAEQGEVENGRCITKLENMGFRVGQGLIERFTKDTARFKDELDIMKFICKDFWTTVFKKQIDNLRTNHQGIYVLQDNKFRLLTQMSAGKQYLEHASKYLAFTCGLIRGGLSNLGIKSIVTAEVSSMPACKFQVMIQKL
# Chain of UniProt Q969X6 (Q969X6 whole entry, looked up): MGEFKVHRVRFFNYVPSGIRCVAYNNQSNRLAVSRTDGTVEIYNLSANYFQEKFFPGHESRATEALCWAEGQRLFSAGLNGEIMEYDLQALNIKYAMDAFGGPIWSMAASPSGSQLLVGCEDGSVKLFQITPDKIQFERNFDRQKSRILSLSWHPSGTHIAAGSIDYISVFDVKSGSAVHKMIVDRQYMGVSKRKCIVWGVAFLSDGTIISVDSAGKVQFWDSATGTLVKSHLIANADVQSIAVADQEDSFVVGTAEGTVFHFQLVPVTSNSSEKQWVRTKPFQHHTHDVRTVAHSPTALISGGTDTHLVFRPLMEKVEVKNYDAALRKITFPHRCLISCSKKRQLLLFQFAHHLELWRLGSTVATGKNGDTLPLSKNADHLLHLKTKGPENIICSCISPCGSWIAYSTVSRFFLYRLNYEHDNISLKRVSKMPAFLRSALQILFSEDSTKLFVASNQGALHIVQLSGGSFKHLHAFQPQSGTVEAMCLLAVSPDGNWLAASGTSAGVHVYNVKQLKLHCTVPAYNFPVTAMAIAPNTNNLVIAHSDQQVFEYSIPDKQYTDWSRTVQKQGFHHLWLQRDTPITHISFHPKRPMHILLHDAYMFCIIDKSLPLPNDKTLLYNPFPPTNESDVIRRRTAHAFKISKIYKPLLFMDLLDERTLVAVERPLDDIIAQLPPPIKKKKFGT
# Chain of UniProt Q9H3M7 (Q9H3M7 whole entry, looked up): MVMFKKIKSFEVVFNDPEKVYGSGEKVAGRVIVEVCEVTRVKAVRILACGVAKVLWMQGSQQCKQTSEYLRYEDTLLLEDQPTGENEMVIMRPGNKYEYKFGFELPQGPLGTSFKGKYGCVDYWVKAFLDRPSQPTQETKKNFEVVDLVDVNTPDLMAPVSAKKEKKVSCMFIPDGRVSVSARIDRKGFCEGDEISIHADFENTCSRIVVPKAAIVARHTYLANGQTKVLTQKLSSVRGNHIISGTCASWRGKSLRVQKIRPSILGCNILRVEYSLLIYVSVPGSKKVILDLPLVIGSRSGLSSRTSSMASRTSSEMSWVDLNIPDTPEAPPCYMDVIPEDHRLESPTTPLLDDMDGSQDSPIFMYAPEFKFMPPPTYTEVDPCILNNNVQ
# Chain of UniProt Q9UGM6 (Q9UGM6 whole entry, looked up): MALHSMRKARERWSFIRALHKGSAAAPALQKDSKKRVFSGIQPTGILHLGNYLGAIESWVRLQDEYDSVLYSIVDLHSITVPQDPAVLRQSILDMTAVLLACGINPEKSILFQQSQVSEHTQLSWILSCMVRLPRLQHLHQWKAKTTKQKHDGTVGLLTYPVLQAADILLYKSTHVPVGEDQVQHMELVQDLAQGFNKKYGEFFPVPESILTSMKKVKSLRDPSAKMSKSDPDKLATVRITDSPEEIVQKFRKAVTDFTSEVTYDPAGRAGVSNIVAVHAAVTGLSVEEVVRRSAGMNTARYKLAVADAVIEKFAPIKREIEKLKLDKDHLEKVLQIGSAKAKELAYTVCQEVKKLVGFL
# Chain of UniProt Q9NQ34 (Q9NQ34 whole entry, looked up): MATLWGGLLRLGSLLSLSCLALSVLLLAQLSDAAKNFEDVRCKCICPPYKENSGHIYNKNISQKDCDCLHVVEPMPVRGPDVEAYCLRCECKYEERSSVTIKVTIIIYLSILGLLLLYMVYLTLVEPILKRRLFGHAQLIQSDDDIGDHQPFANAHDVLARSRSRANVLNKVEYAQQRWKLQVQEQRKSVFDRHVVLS
Target,log2 fold change (erlotinib),log2 fold change [1],log2 fold change [2],log2 fold change [3],log2 fold change [4],log2 fold change [5],log2 fold change [6],log2 fold change [7],log2 fold change [8],log2 fold change [9]
VRK2 (UniProt Q86Y07),0.004,0.014,-0.021,-0.026,-0.065,0.011,-0.02,0.118,0.013,0.072
TXN2 (UniProt Q99757),-0.035,-0.022,0.093,-0.032,0.086,0.098,-0.02,0.029,0.029,0.005
TMEM41A (UniProt Q96HV5),0.013,0.046,-0.02,-0.014,0.024,0.037,-0.04,0.013,-0.069,0.033
TOE1 (UniProt Q96GM8),-0.029,-0.151,-0.267,-0.056,0.002,0.005,-0.05,-0.035,-0.021,-0.107
UBAP1 isoform 4 (UniProt Q9NZ09),0.001,0.127,0.013,0.049,0.025,0.027,-0.02,0.024,0.058,-0.093
TMEM173 (UniProt Q86WV6),0.028,0.018,-0.012,-0.078,0.068,0.019,-0.044,-0.032,0.02,-0.05
WDR46 (UniProt O15213),-0.209,-0.231,-0.816 (active),0.008,-0.154,0.065,-0.055,0.052,0.057,-0.087
UBAP2L isoform 5 (UniProt Q14157),0.057,-0.005,0.005,0,0.013,0.015,-0.029,-0.03,-0.007,0.026
TRMT10C (UniProt Q7L0Y3),-0.015,0.066,0.09,0.062,0.009,-0.007,0.036,0.036,-0.008,0.009
TXNIP (UniProt Q9H3M7),0.013,0.017,0.082,0.025,0.108,0.124,0.141,0.034,0.137,0.041
UFL1 (UniProt O94874),0.06,0.075,0.037,-0.03,0.021,0.021,0.069,0.096,-0.012,-0.101
TRIP10 (UniProt Q15642),0.052,0.015,0.203,0.022,0.013,-0.025,0.044,0.011,0.013,-0.026
UBA6,0.011,0.099,0.06,0.038,0.014,-0.037,0.014,0.015,-0.024,-0.015
WARS2 (UniProt Q9UGM6),0.069,-0.016,0.034,-0.094,0.033,0.006,-0.032,0.031,0.027,-0.027
TMEM161B (UniProt Q8NDZ6),0.037,-0.074,0.013,-0.021,-0.054,0.018,0.159,-0.026,-0.053,-0.03
TMEM120A (UniProt Q9BXJ8),-0.036,0.109,0.174,0.053,0,0.236,-0.02,-0.036,-0.071,0.1
TUBA4A (UniProt P68366),0.016,0.048,0.048,-0.038,0.069,-0.04,-0.037,0.027,-0.015,0.075

Target,log2 fold change (erlotinib),log2 fold change [1],log2 fold change [2],log2 fold change [3],log2 fold change [4],log2 fold change [5],log2 fold change [6],log2 fold change [7],log2 fold change [8],log2 fold change [9]
TNPO3 (UniProt Q9Y5L0),-0.01,0.132,0.068,-0.009,-0.014,0.029,0.023,-0.007,0.004,-0.03
UBE2Q1 (UniProt Q7Z7E8),0.058,0.006,0.059,0.017,0.019,0.061,0.014,0.026,-0.016,-0.037
VPS72 isoform 2 (UniProt Q15906),-0.017,-0.062,0.053,-0.108,0.04,-0.094,-0.054,-0.134,0.056,0.028
VPS33A (UniProt Q96AX1),0.025,0.035,-0.054,-0.01,0.057,0.013,0.005,-0.023,-0.051,-0.083
WNK1 isoform 7 (UniProt Q9H4A3),0.043,0.014,0.012,-0.003,0.026,0.006,-0.046,0.021,-0.028,-0.02
TOM1L1 (UniProt O75674),0.019,-0.009,-0.003,0.044,-0.038,0.037,-0.023,-0.026,0.006,0.076
TPR (UniProt P12270),-0.113,0.023,-0.001,-0.011,-0.098,0.174,-0.104,-0.118,0,-0.142
VWA3B isoform 6 (UniProt Q502W6),0.107,-0.036,0.213,-0.057,0.048,0.111,-0.214,-0.049,0.03,-0.03
UTP4 (UniProt Q969X6),-0.05,-0.07,-0.009,0.005,-0.082,0.026,-0.022,0.012,0,0.06
XIAP (UniProt P98170),0.166,0.062,0.1,-0.002,0.075,-0.018,–,-0.002,-0.024,0.065
UBAP2L isoform 1 (UniProt Q14157),-0.126,0.013,-0.003,0.083,-0.06,-0.023,0.04,-0.024,-0.082,0.017
TRAPPC6B (UniProt Q86SZ2),0.026,0.07,0.315 (active),-0.016,0.011,-0.006,-0.016,-0.014,-0.048,0.018
VAMP7 (UniProt P51809),-0.02,0.003,0.077,0.005,0.016,0.007,0.065,-0.001,0.001,0.03
TMEM164 (UniProt Q5U3C3),-0.103,0.178,0.041,0.002,0.129,0.078,–,0.017,-0.042,0.021
TMEM9B (UniProt Q9NQ34),0.062,-0.044,0.009,-0.006,0.055,-0.013,-0.016,-0.016,-0.006,0.042
USP24 (UniProt Q9UPU5),0.126,-0.147,0.101,-0.113,0.092,0.148,0.141,0.094,0.181,0.297
